Experimental data as given in the supplement of paper PMC12669032.
Unmarked numbers belong to inactive results.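 The calls were made as follows: active = AUC reduced over 20% with Padj below 0.05 in at least 2 of 3 replicates; inactive = otherwise.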

Tests used:
Roseburia intestinalis = assay: growth AUC relative to DMSO control (median of replicates) (fraction); higher = more growth (less inhibition), active = hit call of the paper; settings: 20 µM; 24 h
Summary of the method: (§1)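 Area under the growth curve was normalised to the plate median of solvent-only wells, except on the industrial chemical plate, where row and column medians were used. Curves came from gut bacterial monocultures grown anaerobically at 37 °C in mGAM with 20 µM compound (1% DMSO), starting at OD600 0.05 and read at OD600 every hour for 24 h. The minimum OD of each curve was set to 0, and values are medians of three biological replicates grown on separate days.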

Streptococcus salivarius = assay: as above; settings: 20 µM; 24 h
Summary of the method: as §1

| Structure (SMILES) | growth AUC (Roseburia intestinalis) | growth AUC (Streptococcus salivarius) |
| --- | --- | --- |
| COC(=O)c1ccc(C(F)(F)F)nc1S(=O)(=O)[N-]C(=O)Nc1nc(OC)cc(OC)n1.[Na+] | 0.941 | 1.02 |
| Cc1cc(N(C)C)nc(Cl)n1 | 1.01 | 1.04 |
| Cc1c(Br)c2ccc(F)cc2n1S(=O)(=O)c1ncn(S(=O)(=O)N(C)C)n1 | 1.06 | 1.06 |
| C/C=C/C=C/CCCCCCCO | 1 | 0.994 |
| CON(C(=O)c1cc(C)oc1C)C1CCCCC1 | 1.09 | 0.989 |
| C#CCOc1cc(-n2nc(C(C)(C)C)oc2=O)c(Cl)cc1Cl | 0.909 | 0.963 |
| CC(=O)Nc1cc(NS(=O)(=O)C(F)(F)F)c(C)cc1C | 1.02 | 1 |
| COC(=O)Cc1cccc2ccccc12 | 1.04 | 1.01 |
| CC(C)Nc1nc(N)nc(Cl)n1 | 1.06 | 0.988 |
| COc1cc(OC)nc(NC(=O)NS(=O)(=O)Nc2ccccc2C(=O)C2CC2)n1 | 1.1 | 0.955 |
| COC(=O)c1ccc(C)cc1C1=NC(C)(C(C)C)C(=O)N1 (racemic) | 0.934 | 0.97 |
| CNC(=O)/C(=N/OC)c1ccccc1COc1cc(C(=O)O)ccc1C | 0.996 | 0.995 |
| Oc1ccc2nc(-c3cscn3)[nH]c2c1 | 1.03 | 1.07 |
| CCN(CC)c1nc(C)cc(=O)[nH]1 | 1.01 | 1.04 |
| COc1cccc(N(C)C(=S)Oc2cccc(C(C)(C)C)c2)n1 | 0.984 | 0.967 |
| O=C(O)C1(C(=O)Nc2ccc(Cl)cc2Cl)CC1 | 1.02 | 1.01 |
| NC(Cn1cncn1)C(=O)O (centres undefined) | 1 | 0.998 |
| Oc1ccc2ccccc2c1N=Nc1ccccc1 | 1.13 | 0.914 |
| CC[N+](CC)(CC(=O)Nc1c(C)cccc1C)Cc1ccccc1.O=C([O-])c1ccccc1 | 1.02 | 1.01 |
| CCCCOCN(C(=O)CS(=O)(=O)[O-])c1c(CC)cccc1CC.[Na+] | 0.935 | 0.97 |
| C#CCN(C)c1c(C#N)cnn1-c1nn2c(c1Cl)CCCC2 | 1.02 | 1.03 |

| Structure (SMILES) | growth AUC (Roseburia intestinalis) | growth AUC (Streptococcus salivarius) |
| --- | --- | --- |
| C#CC(C)N(C)C(=O)Nc1ccc(Cl)cc1 (centres undefined) | 0.992 | 0.993 |
| C=O | 1.1 | 1 |
| c1ccc(CNc2ncnc3nc[nH]c23)cc1 | 0.962 | 1.04 |
| CC1CN(C2CCCCCCCCCCC2)CC(C)O1 (mixture of isomers) | 0.992 | 1 |
| Cc1[nH]n(C)c(=O)c1C(=O)c1ccc(C(F)(F)F)cc1S(C)(=O)=O | 1.01 | 1.03 |
| CCOC(N)=O | 1.05 | 1.01 |
| CCCCCCCC/C=C\CCCCCCCC(N)=O | 0.933 | 0.952 |
| N#CC(=NOCC1OCCO1)c1ccccc1 | 0.968 | 0.976 |
| CSc1nc(NC2CC2)nc(NC(C)(C)C)n1 | 0.981 | 1 |
| COC(=O)CC(NC(=O)[C@@H](NC(=O)OC(C)C)C(C)C)c1ccc(Cl)cc1 (some centres undefined) | 0.975 | 0.953 |
| O=[N+]([O-])c1ccc(Oc2c(Cl)cc(Cl)cc2Cl)cc1 | 1.02 | 1.03 |
| CN(C)c1ccc(N=NS(=O)(=O)[O-])cc1.[Na+] | 1.03 | 1.01 |
| O=C1NCCN1 | 1.24 | 1.02 |
| CCOC(=O)c1ccc(O)cc1 | 0.888 | 1.01 |
| CCOC(=O)CSc1nc(C(C)(C)C)nn1C(=O)N(C)C | 0.913 | 0.957 |
| CCCOC(=O)NCCCN(C)C | 1.02 | 0.967 |
| CCOC(=O)[C@@H](C)Oc1ccc(Oc2cnc3cc(Cl)ccc3n2)cc1 | 1.01 | 1.04 |
| O=C(Nc1ccc(F)cc1-c1ccc(Cl)c(Cl)c1)c1cn[nH]c1C(F)F | 0.892 | 0.945 |
| CCc1ccc(O)cc1 | 0.919 | 0.946 |
| CCOC(=O)NCCOc1ccc(Oc2ccccc2)cc1 | 0.984 | 0.976 |
| NC(=S)Nc1cccc2ccccc12 | 0.917 | 0.886 |

| Structure (SMILES) | growth AUC (Roseburia intestinalis) | growth AUC (Streptococcus salivarius) |
| --- | --- | --- |
| COc1ccc(NC(=O)N(C)C)cc1Cl | 0.925 | 0.927 |
| CCCNCCOc1c(Cl)cc(Cl)cc1Cl | 0.946 | 0.964 |
| CC(C)(C)C(O)/C(=C\c1ccc(Cl)cc1)n1cncn1 (centres undefined) | 0.973 | 0.955 |
| CC(C)c1ccccc1 | 0.991 | 0.968 |
| COc1cc(Cl)ccc1Oc1ccc(Cl)cc1Cl | 0.991 | 1.05 |
| COCC(=O)N(c1c(C)cccc1C(=O)O)C(C)C(=O)O (centres undefined) | 1.02 | 0.982 |
| CC(C)(c1cc(Br)c(O)c(Br)c1)c1cc(Br)c(O)c(Br)c1 | 0.0954 (active) | 0.144 (active) |
| CCCCCCCC/C=C\CCCCCCCCCCCC(=O)O | 0.973 | 0.898 |
| COc1cc(OC)nc(Sc2cccc3c2C(=O)OC3C)n1 (centres undefined) | 0.988 | 0.977 |
| Cc1nc(C(F)(F)F)c(C(=O)Nc2c(Br)cc(OC(F)(F)F)cc2Br)s1 | 1.08 | 0.972 |
| COc1c(Cl)ccc(Cl)c1C(=O)O | 0.976 | 1.03 |
| O=C(O)CCCc1c[nH]c2ccccc12 | 0.96 | 1 |
| Cc1cc(C)cc(O)c1 | 1.03 | 1.03 |
| CCCCCCCC(=O)Oc1c(Br)cc(C#N)cc1Br | 0.935 | 0.937 |
| CN1CCC[C@H]1c1cccnc1 | 0.933 | 0.949 |
| CP(=O)(O)CCC(=O)O | 1.03 | 0.987 |
| CCCOC(=O)c1ccc(O)cc1 | 1 | 0.979 |
| CSc1nnc(C(C)(C)C)c(=O)n1/N=C/C(C)C | 1.07 | 1 |
| CC(=O)Oc1c(Cl)c(Cl)c(Cl)c(Cl)c1Cl | 1.04 | 0.909 |
| CCc1cccc(C)c1NC(=O)CS(=O)(=O)[O-].[Na+] | 1 | 1.01 |
| COC(=O)c1cccc(C)c1S(=O)(=O)NC(=O)Nc1nc(OCC(F)(F)F)nc(N(C)C)n1 | 0.984 | 0.984 |

| Structure (SMILES) | growth AUC (Roseburia intestinalis) | growth AUC (Streptococcus salivarius) |
| --- | --- | --- |
| ClC=C(c1ccc(Cl)cc1)c1ccc(Cl)cc1 | 0.932 | 0.928 |
| O=C(NC(=O)c1c(F)cccc1F)Nc1cc(C(F)(F)F)cc(C(F)(F)F)c1Cl | 0.942 | 0.922 |
| CCC/C(=N\OCC)C1=C(O)CC(C2CCCSC2)CC1=O (centres undefined) | 0.937 | 0.974 |
| C=CCO/N=C(\CCC)C1=C([O-])CC(C)(C)C(C(=O)OC)C1=O.[Na+] (centres undefined) | 0.982 | 1.02 |
| c1ccc2c(c1)ccc1ccccc12 | 0.993 | 0.997 |
| Cc1nn(C)c(F)c1C(=O)Nc1ccccc1C(C)CC(C)C (centres undefined) | 0.963 | 1.02 |
| CC(C)CCCCCOC(=O)C(C)Oc1ccc(Cl)cc1Cl (centres undefined) | 1.03 | 0.982 |
| CCCN(CCC)C(=O)SCC | 0.948 | 1 |
| C#CCOC(=O)[C@@H](C)Oc1ccc(Oc2ncc(Cl)cc2F)cc1 | 1.06 | 0.959 |
| CCCCCCCCCC[N+](C)(C)Cc1ccccc1.[Cl-] | 0.885 | 0.926 |
| CCOc1nc(F)cc2nc(S(=O)(=O)Nc3c(Cl)cccc3C(=O)OC)nn12 | 1.04 | 1.01 |
| CCOc1ccc(C2(C(=O)OC(C#N)c3cccc(Oc4ccccc4)c3)CC2(Cl)Cl)cc1 (centres undefined) | 0.951 | 0.891 |
| O=C(Oc1ccccc1)n1c(C(F)(F)F)nc2cc(Cl)c(Cl)cc21 | 0.797 (active) | 0.342 (active) |
| CN(C)C=O | 1.1 | 0.999 |
| C=CCOC(Cn1ccnc1)c1ccc(Cl)cc1Cl (centres undefined) | 0.767 (active) | 0.915 |
| CCNC(=O)[C@@H](C)OC(=O)Nc1ccccc1 | 1.14 | 1.02 |
| [S] | 0.952 | 0.997 |
| CC(C)N(C(=O)CS(=O)(=O)[O-])c1ccccc1.[Na+] | 1.02 | 0.997 |
| COc1nc(OC)nc(C(=O)c2cccc(F)c2N(C)S(=O)(=O)C(F)F)n1 | 1.01 | 1.02 |
